# Experimental data from the supplement of paper PMC8728848.
# Only a selection was taken, and the strongest signals are over-represented in it overall.
# Assays:
# Test in all cases: glycan array binding signal (z-score within array); higher = stronger binding
# Settings in all cases: glycan notation: IUPAC condensed, linker removed
# [1] = molecular target: Fuc(a1-2)Gal(b1-3)GlcNAc6S
# How it was run: (§1)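 From the Consortium for Functional Glycomics database, 3228 arrays were curated, keeping only those whose protein sequence was available. Binding is given as a within-array Z-score averaged across arrays sharing a protein sequence and across linkers. Negative Z-scores can be read as non-binding.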
# [2] = molecular target: Fuc(a1-2)Gal(b1-3)[Fuc(a1-4)]GlcNAc(b1-2)Man(a1-3)[Fuc(a1-2)Gal(b1-3)[Fuc(a1-4)]GlcNAc(b1-2)Man(a1-6)]Man(b1-4)GlcNAc(b1-4)[Fuc(a1-6)]GlcNAc(b1-4)[Fuc(a1-6)]GlcNAc
# How it was run: as §1
# Fuc(a1-2)Gal(b1-4)Glc = molecular target: Fuc(a1-2)Gal(b1-4)Glc
# How it was run: as §1
# Fuc(a1-2)Gal(b1-4)GlcNAc = molecular target: Fuc(a1-2)Gal(b1-4)GlcNAc
# How it was run: as §1
# [3] = molecular target: Fuc(a1-2)Gal(b1-4)[Fuc(a1-3)]GlcNAc
# How it was run: as §1
# [4] = molecular target: Fuc(a1-2)Gal6S(b1-4)GlcNAc
# How it was run: as §1
# [5] = molecular target: Fuc(a1-2)[Gal(a1-3)]Gal(b1-3)GlcNAc
# How it was run: as §1
# [6] = molecular target: Fuc(a1-2)[Gal(a1-3)]Gal(b1-4)[Fuc(a1-3)]GlcNAc
# How it was run: as §1
# [7] = molecular target: Fuc(a1-2)[GalNAc(a1-3)]Gal(b1-3)GlcNAc
# How it was run: as §1
# [8] = molecular target: Fuc(a1-2)[GalNAc(a1-3)]Gal(b1-3)GlcNAc(b1-2)Man(a1-3)[Fuc(a1-2)[GalNAc(a1-3)]Gal(b1-3)GlcNAc(b1-2)Man(a1-6)]Man(b1-4)GlcNAc(b1-4)GlcNAc
# How it was run: as §1
# [9] = molecular target: Fuc(a1-2)[GalNAc(a1-3)]Gal(b1-4)Glc
# How it was run: as §1
# [10] = molecular target: Fuc(a1-2)[GalNAc(a1-3)]Gal(b1-4)GlcNAc
# How it was run: as §1
# [11] = molecular target: Fuc(a1-2)[GalNAc(a1-3)]Gal(b1-4)GlcNAc(b1-2)Man
# How it was run: as §1
# [12] = molecular target: Fuc(a1-2)[GalNAc(a1-3)]Gal(b1-4)GlcNAc(b1-2)Man(a1-3)[Fuc(a1-2)[GalNAc(a1-3)]Gal(b1-4)GlcNAc(b1-2)Man(a1-6)]Man(b1-4)GlcNAc(b1-4)GlcNAc
# How it was run: as §1
# [13] = molecular target: Fuc(a1-2)[GalNAc(a1-3)]Gal(b1-4)GlcNAc(b1-3)Gal(b1-4)GlcNAc
# How it was run: as §1
# [14] = molecular target: Fuc(a1-2)[GalNAc(a1-3)]Gal(b1-4)GlcNAc(b1-3)Gal(b1-4)GlcNAc(b1-3)Gal(b1-4)GlcNAc
# How it was run: as §1
# [15] = molecular target: Fuc(a1-3)[Gal(b1-4)]GlcNAc(b1-6)GalNAc
# How it was run: as §1
# [16] = molecular target: Gal(a1-3)Gal(b1-4)[Fuc(a1-3)]GlcNAc
# How it was run: as §1
# [17] = molecular target: Gal(b1-3)GalNAc(a1-3)[Fuc(a1-2)]Gal(b1-4)Glc
# How it was run: as §1
# [18] = molecular target: Gal(b1-3)GalNAc(a1-3)[Fuc(a1-2)]Gal(b1-4)GlcNAc
# How it was run: as §1
# Gal(b1-3)GlcNAc = molecular target: Gal(b1-3)GlcNAc
# How it was run: as §1
# [19] = molecular target: Gal(b1-3)GlcNAc(b1-2)Man(a1-3)[Gal(b1-3)GlcNAc(b1-2)Man(a1-6)]Man(b1-4)GlcNAc(b1-4)GlcNAc
# How it was run: as §1
# [20] = molecular target: Gal(b1-3)[GlcNAc(b1-6)]GalNAc
# How it was run: as §1
# [21] = molecular target: Gal(b1-3)[Neu5Ac(a2-6)]GlcNAc(b1-6)Gal(b1-4)Glc
# How it was run: as §1
# [22] = molecular target: Gal(b1-4)GalNAc(a1-3)[Fuc(a1-2)]Gal(b1-4)GlcNAc
# How it was run: as §1
# Gal(b1-4)GlcNAc(b1-2)Man = molecular target: Gal(b1-4)GlcNAc(b1-2)Man
# How it was run: as §1
# [23] = molecular target: Gal(b1-4)GlcNAc(b1-3)Gal(b1-4)GlcNAc(b1-3)Gal(b1-4)GlcNAc
# How it was run: as §1
# [24] = molecular target: Gal(b1-4)GlcNAc(b1-3)Gal(b1-4)GlcNAc(b1-3)Gal(b1-4)GlcNAc(b1-3)Gal(b1-4)GlcNAc(b1-2)[Gal(b1-4)GlcNAc(b1-3)Gal(b1-4)GlcNAc(b1-3)Gal(b1-4)GlcNAc(b1-3)Gal(b1-4)GlcNAc(b1-6)]Man(a1-6)[Gal(b1-4)GlcNAc(b1-3)Gal(b1-4)GlcNAc(b1-3)Gal(b1-4)GlcNAc(b1-3)Gal(b1-4)GlcNAc(b1-2)Man(a1-3)]Man(b1-4)GlcNAc(b1-4)[Fuc(a1-6)]GlcNAc
# How it was run: as §1
# [25] = molecular target: Gal3S(b1-4)[Fuc(a1-3)]Glc6S
# How it was run: as §1
binder,measurement,setting,value
"Gal 4 (Mus musculus), P56470 (protein) MAYVPAPGYQPTYNPTLPYYQPIPGGLNVGMSVYIQGVASEHMKRFFVNFVVGQDPGSDVAFHFNPRFDGWDKVVFNTLQGGKWGSEERKRSMPFKKGAAFELVFIVLAEHYKVVVNGNPFYEYGHRLPLQMVTHLQVDGDLQLQSINFIGGQPLRPQGPPMMPPYPGPGHCHQQLNSLPTMEGPPTFNPPVPYFGRLQGGLTARRTIIIKGYVPPTGKSFAINFKVGSSGDIALHINPRMGNGTVVRNSLLNGSWGSEEKKITHNPFGPGQFFDLSIRCGLDRFKVYANGQHLFDFAHRLSAFQRVDTLEIQGDVTLSYVQI",glycan array binding signal (z-score),[1],4.25
same,glycan array binding signal (z-score),[2],-0.312
same,glycan array binding signal (z-score),Fuc(a1-2)Gal(b1-4)Glc,-0.196
same,glycan array binding signal (z-score),Fuc(a1-2)Gal(b1-4)GlcNAc,-0.232
same,glycan array binding signal (z-score),[3],-0.234
same,glycan array binding signal (z-score),[4],-0.199
same,glycan array binding signal (z-score),[5],2.26
same,glycan array binding signal (z-score),[6],-0.266
same,glycan array binding signal (z-score),[7],4.51
same,glycan array binding signal (z-score),[8],6.91
same,glycan array binding signal (z-score),[9],5.4
same,glycan array binding signal (z-score),[10],3.27
same,glycan array binding signal (z-score),[11],4.19
same,glycan array binding signal (z-score),[12],3.77
same,glycan array binding signal (z-score),[13],4.64
same,glycan array binding signal (z-score),[14],4.02
same,glycan array binding signal (z-score),[15],-0.301
same,glycan array binding signal (z-score),[16],-0.234
same,glycan array binding signal (z-score),[17],4.95
same,glycan array binding signal (z-score),[18],3.84
same,glycan array binding signal (z-score),Gal(b1-3)GlcNAc,-0.228
same,glycan array binding signal (z-score),[19],-0.181
same,glycan array binding signal (z-score),[20],-0.234
same,glycan array binding signal (z-score),[21],-0.176
same,glycan array binding signal (z-score),[22],4.23
same,glycan array binding signal (z-score),Gal(b1-4)GlcNAc(b1-2)Man,-0.289
same,glycan array binding signal (z-score),[23],-0.171
same,glycan array binding signal (z-score),[24],-0.148
same,glycan array binding signal (z-score),[25],-0.18
